# Results reported in ChEMBL document CHEMBL1961873, “Compounds: GSK PKIS; Assays: Nanosyn kinase panel” (2012).
# Target: Calcium/calmodulin-dependent protein kinase type II subunit alpha (Homo sapiens) (UniProt Q9UQM7)
# Conditions: at 1 µM
# 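Further: reported value is a mean percent inhibition of CAMK2A.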
# Calcium/calmodulin-dependent protein kinase type II subunit alpha (Homo sapiens), sequence (Q9UQM7 whole entry): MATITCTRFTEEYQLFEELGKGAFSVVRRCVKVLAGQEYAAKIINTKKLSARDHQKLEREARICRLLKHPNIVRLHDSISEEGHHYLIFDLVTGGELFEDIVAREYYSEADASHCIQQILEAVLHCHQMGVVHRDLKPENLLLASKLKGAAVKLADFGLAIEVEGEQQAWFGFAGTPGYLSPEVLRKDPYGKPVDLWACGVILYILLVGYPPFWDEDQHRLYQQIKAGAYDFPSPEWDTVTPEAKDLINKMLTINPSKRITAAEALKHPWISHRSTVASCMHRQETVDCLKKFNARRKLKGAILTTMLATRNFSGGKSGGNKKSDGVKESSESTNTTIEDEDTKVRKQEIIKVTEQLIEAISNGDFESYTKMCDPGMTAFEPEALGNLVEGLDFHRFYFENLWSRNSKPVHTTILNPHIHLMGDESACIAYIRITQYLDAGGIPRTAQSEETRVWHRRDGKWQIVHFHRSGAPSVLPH
row,Structure (SMILES),inhibition
1,O=C(Nc1n[nH]c2cc(-c3ccccc3)ccc12)C1CC1,2.25%
2,Cc1ccc(C(=O)NC2CCC2)cc1-c1ccc(C(=O)NCC2CC2)cc1,2.38%
3,O=C(Nc1n[nH]c2cc(-c3cc(F)ccc3F)ccc12)C1CC1,2.68%
4,CNC(=O)c1cncc(/C=C/c2c(C)cccc2C)c1,3.13%
5,O=C(Nc1n[nH]c2nc(-c3ccc(O)cc3)c(Br)cc12)C1CC1,8.39%
6,NS(=O)(=O)c1ccc(N/N=C2\C(=O)Nc3ccc(-c4cnco4)cc32)cc1,4.17%
7,Fc1ccc(-c2ncn(CCCN3CCOCC3)c2-c2ccncc2)cc1,1.91%
8,C[C@@H](Oc1cc(-n2cnc3ccc(OCC4CCN(C)CC4)cc32)sc1C(N)=O)c1ccccc1Cl,12.8%
9,CCc1ccc(Oc2nccc(-c3c(-c4ccc(F)cc4)ncn3C3CCNCC3)n2)cc1,5.86%
10,COc1cccc(/C=N/Nc2ncnc3c2cnn3-c2cccc(OC)c2)c1,1.28%
11,COc1ccc2cc(-c3c(-c4ccncc4)nc(-c4ccc(S(C)(=O)=O)cc4C)n3C)ccc2c1,3.89%
12,CS(=O)(=O)CCNCc1ccc(-c2ccc3ncnc(Nc4ccc(OCc5ccccc5)c(Br)c4)c3c2)o1,-1.77%
13,Fc1ccc(-c2ncn(C3CCNCC3)c2-c2ccnc(Oc3ccc(Oc4ccccc4)cc3)n2)cc1,9.16%
14,O=C1Nc2ccc(I)cc2C1=Cc1cc(Br)c(O)c(Br)c1,7.25%
15,COc1cc(Nc2ncc3c(C)nc(-c4cccc(Oc5ccccc5)c4)n3n2)cc(OC)c1OC,4.08%
16,CN1CCN(CCCNc2nc3ccc(Oc4ccc(NC(=O)Nc5cc(C(F)(F)F)ccc5F)cc4)cc3[nH]2)CC1,7.84%
17,COc1cc(Nc2ncc(-c3ccccc3)o2)cc(OC)c1OC,-0.38%

row,Structure (SMILES),inhibition
1,COc1ccc(C2=C(N3CCc4ccccc43)C(=O)NC2=O)cc1,4.72%
2,Cc1ccc(C(=O)NC(C)C)cc1-c1ccc(C(=O)NCC2CC2)cc1,-3.85%
3,NC(=O)c1cc(-c2ccc(F)cc2)cc(-c2ccncc2)c1N,3.68%
4,Clc1ccc(CNc2nccc(-c3cnn4ncccc34)n2)cc1,4.51%
5,O=C1Nc2ccccc2/C1=C/Nc1ccc(-n2cncn2)cc1,4.05%
6,Fc1ccc(-c2ncn(C3CCNCC3)c2-c2ccnc(Oc3ccc(F)c(F)c3)n2)cc1,0.43%
7,CN(c1ccc(NC(=O)Nc2c(Cl)cccc2Cl)cc1)c1ccnc(Nc2cccc(CS(C)(=O)=O)c2)n1,2.73%
8,NC(=O)Cc1ccccc1Oc1nccc(-c2c(-c3ccc(F)cc3)ncn2C2CCNCC2)n1,2.07%
9,CN(C)CCOc1ccc(-c2cc(-c3ccc4c(c3)CCC4=NO)c(-c3ccncc3)o2)cc1,0.22%
10,CN(C)c1ccc2c(c1)/C(=C/Nc1ccc(S(N)(=O)=O)cc1)C(=O)N2,3.56%
11,COc1cc(C)c(N(C)C(=O)CN(C)C)cc1Nc1nc(Nc2cccc(F)c2C(N)=O)c2cc[nH]c2n1,4.38%
12,O=C(NCC1CC1)c1ccc(-c2cccc(C(=O)NC3CC3)c2)cc1,2.74%
13,COc1cc(N2CCN(C(C)C)CC2)ccc1Nc1nc(Nc2ccc(F)cc2C(=O)NC[C@@H](O)CO)c2cc[nH]c2n1,4.13%
14,NC(=O)c1ccc(Oc2nccc(-c3c(-c4ccc(F)cc4)ncn3C3CCNCC3)n2)cc1,4.37%
15,COc1cc2ncn(-c3cc(OCCc4ccccc4)c(C(N)=O)s3)c2cc1OC,2.38%
16,CCc1cccc(CC)c1/C=C/c1cncc(C(=O)NC)c1,3.51%
17,COc1ccc2cc(-c3c(-c4ccncc4)nc(-c4ccc([S+](C)[O-])cc4C)n3C)ccc2c1 (centres undefined),-1.04%
